40 compounds from PubChem BioAssay (Tox21) can be followed below.

“And” between values parts separate entries of the source, which are not always exact repeats. Equal entries are not always repeated. Results filed as inconclusive are left out. A call without a number means that no potency is given here. The source made the active and inactive calls. The call rests on the fitted dose curve; in most records, active means well fitted cell-killing curve with a large enough effect in the repeat runs; inconclusive means weak or mixed curves, or effect the other way; inactive means flat fitted curve, though single readings scatter.
Potency means the concentration at half of the fitted maximal effect.

A short description of this assay: qHTS assay to identify small molecule antagonists of the androgen receptor (AR) signaling pathway using the MDA cell line - cell viability counter screen (AID 743041; further: nearly all actives have a fitted effect of over 45% in size). Conditions: MDA-kb2 viability, CellTiter-Fluor, 16 h, cells co-treated with R1881 androgen agonist; series mostly up to 70.3 µM. The source says:
National Center for Advancing Translational Sciences [NCATS]
NIH Chemical Genomics Center [NCGC]
U.S. Environmental Protection Agency [EPA]
National Institutes of Environmental Health Sciences [NIEHS]
National Toxicology Program [NTP]
U.S. Food and Drug Administration [FDA]
Androgen receptor (AR), a nuclear hormone receptor, plays a critical role in AR-dependent prostate cancer and other androgen related diseases. Endocrine disrupting chemicals (EDCs) and their interactions with steroid hormone receptors like AR may cause disruption of normal endocrine function as well as interfere with metabolic homeostasis, reproduction, developmental and behavioral functions. To identify the compounds that inhibit AR signaling, MDA-kb2 AR-luc cell line (from ATCC, deposited by Wilson et al.) was used to screen the Tox21 10K compound library. MDA-kb2 AR-luc cell line is human breast carcinoma cell line that was stably transfected with a luciferase reporter gene under control of the MMTV promoter containing response elements for both androgen receptor (AR) and glucocorticoid receptor (GR). The cytotoxicity of the Tox21 compound library against the MDA-kb2 AR-luc cell line was tested in parallel by measuring the cell viability using CellTiter-Fluor assay (Promega, Madison, WI) in the same wells.
Tox21 Assay Protocol Summary:
MDA-kb2 AR-luc cells were dispensed at 3,000 cells/4 uL/well of culture medium into white wall/solid-bottom 1536-well plates using a Multidrop Combi (ThermoFisher Scientific, Waltham, MA) dispenser. After the assay plates were incubated at a 37C and 0% CO2 for 5 hr, 23 nL of compounds dissolved in DMSO, positive controls or DMSO only was transferred to the assay plate by a Pintool station (Kalypsys, San Diego, CA), followed by addition of 1 uL of agonist (R1881) in culture medium using a Bioraptr Flying Reagent Dispenser (FRD) workstation (Beckman Coulter, Indianapolis, IN, USA). The plates were incubated at a 37C and 0% CO2 for 16 h. After 15.5 h incubation, 1uL of CellTiter-Fluor reagent (Promega) was added using a Bioraptr FRD to each plate for measuring cytotoxicity. The fluorescence intensity was quantified on a ViewLux plate reader (PerkinElmer, Shelton, CT) following 30 min incubation at 37C and 0% CO2.
(In general: qHTS replaces the single test concentration by a dilution series.)
`NC(=O)c1cnccn1`: the Potency entry is “inactive”. Then `CC(C)(Oc1ccc(C2CC2(Cl)Cl)cc1)C(=O)O` (stereo not given), with “inactive”.

Consider `COc1ccc2[nH]cc(CCNC(C)=O)c2c1`, for which the Potency entry was “inactive”. Regarding `CC1(C)[C@@H]2CC[C@@]1(C)C(=O)C2`, the Potency entry was “inactive”. Regarding `Oc1ccc(/C=C/c2cc(O)cc(O)c2)cc1`, the Potency result is “inactive”.

With `O=c1ccc2ccccc2o1`, the Potency result is “inactive”. As to `O=S(=O)(O)c1ccc2cc(O)ccc2c1`, the Potency result is “inactive”. In the case of `O=C1NC(=O)c2ccccc21` it was “inactive”; in that of `O=C(C1CCCCC1)N1CC(=O)N2CCc3ccccc3C2C1` (stereo not given), “inactive”; in that of `CCOc1ccc(NC(=O)CC(C)O)cc1` (stereo not given), “inactive”.

On to `CCCC(CCC)C(=O)O`, for which the Potency entry was “inactive”. As for `O=C(O)c1[nH]n(-c2ccc(S(=O)(=O)O)cc2)c(=O)c1N=Nc1ccc(S(=O)(=O)O)cc1`, the Potency is 15 µM (active) and 61.3 µM (active) and 57.1 µM (active). Then `Nc1ccc(C(=O)O)cc1`, with “inactive”. As to `NNC(=O)c1ccncc1`, the Potency result was “inactive”. Then `NC(N)=O`, with “inactive”. In the case of `CCCNC(=O)NS(=O)(=O)c1ccc(Cl)cc1` it was “inactive”; in that of `NC(=O)c1ccccc1O`, “inactive”. On to `Cc1cc(=O)n(-c2ccccc2)n1C`, for which the Potency result was “inactive”. For the compound `CC(=O)OCC(COC(C)=O)OC(C)=O`, the Potency result was “inactive”.

Consider `O=C(O)c1cccc([N+](=O)[O-])c1`, for which the Potency entry is “inactive”. With `Cc1ccccc1C(OCCN(C)C)c1ccccc1` (stereo not given), the Potency result was “inactive”. Then `O=C(c1ccccc1)C(O)c1ccccc1` (stereo not given), with “inactive”.

`CCCCC1C(=O)N(c2ccccc2)N(c2ccccc2)C1=O`: the Potency entry was “inactive”. For `O=NO`, the Potency result is “inactive”. Consider `Cc1ccc(O)cc1`, for which the Potency result is “inactive”. Consider `O=C(O)c1cccnc1`, for which the Potency result is “inactive”. In the case of `CCCCCCCCCCCCCCCC(=O)O`, the Potency result was “inactive”. Consider `CCCN(CCC)S(=O)(=O)c1ccc(C(=O)O)cc1`, for which the Potency result was “inactive”.

As to `C1N2CN3CN1CN(C2)C3`, the Potency entry was “inactive”.

For the compound `O=C(c1ccccc1)c1ccccc1`, the Potency entry is “inactive”.

Regarding `O=C1CN(/N=C/c2ccc([N+](=O)[O-])o2)C(=O)N1`, the Potency was 15.6 µM (active) and 54.3 µM (active) and 48.6 µM (active). Then `COc1c2occc2cc2ccc(=O)oc12`, with “inactive”; and `Nc1ccc(O)c(C(=O)O)c1`, with “inactive”; and `O=c1cc[nH]c(=S)[nH]1`, with “inactive”. In the case of `O=C(O)C(=O)O`, the Potency entry is “inactive”. Take `CCCC(O)C(CC)CO` (stereo not given): the Potency result was “inactive”. On to `CCCCC(CC)COC(=O)/C=C/c1ccc(OC)cc1` (stereo not given), for which the Potency result is “inactive”. With `O=C(O)CCCCCCCC(=O)O`, the Potency result is “inactive”. In the case of `CC(O)CO` (stereo not given), the Potency result is “inactive”. With `C/C=C/c1ccc(OC)cc1`, the Potency entry was “inactive”.
